Reference: PubChem BioAssay (Tox21)
Values joined by “and” are separate entries in the source; they are usually repeats but may differ in a detail not shown here. Equal entries are not always repeated. Inconclusive results are not listed. A call without a number means that no potency is given here. Where a structure was tested more than once in an assay, its records may differ in their call. Active and inactive are the calls of the source. Calls come from the whole dose curve; as a rule, active = well fitted curve in the direction sought with a large enough effect in the repeat runs; inconclusive = weak or mixed curves; inactive = no such curve, though single readings can be large; an effect the other way counts as inactive or inconclusive.

System: not listed separately
Assay: qHTS assay to identify small molecule antagonists of the androgen receptor (AR) signaling pathway using the MDA cell line - cell viability counter screen (AID 743041; note: nearly all actives have a fitted effect of over 45% in size)
Details: MDA-kb2 viability, CellTiter-Fluor, 16 h, cells co-treated with R1881 androgen agonist; series mostly up to 70.3 µM
Outline: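 Compound exposure lasted 16 h at 37C in MDA-kb2 AR-luc cells stimulated with R1881. Protease-based CellTiter-Fluor reagent was applied for the final 30 min and fluorescence measured.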
Potency is the fitted concentration of half-maximal effect.

Structure (SMILES) | Potency
O=[N+]([O-])c1ccc2ccc3cccc4ccc1c2c34 | inactive
CC1(c2ccc(Oc3ccccc3)cc2)OC(=O)N(Nc2ccccc2)C1=O (stereo not given) | 27.5 µM (active)
CN(C)c1ccc(N=Nc2ccccc2)cc1 | inactive
NNC(=O)c1ccccc1 | inactive
COc1ccc(OC)c(CC(C)N)c1 (stereo not given) | inactive
Clc1ccc(C(Cl)(Cl)Cl)c(Cl)c1 | inactive
CC1(C)[C@H](C(=O)O[C@H](C#N)c2cccc(Oc3ccccc3)c2)[C@@H]1/C=C(\Cl)C(F)(F)F | inactive
CCCN(CCC)CCc1c[nH]c2ccccc12 | inactive
O=[N+]([O-])c1ccc(Oc2ccc(C(F)(F)F)cc2[N+](=O)[O-])cc1 | inactive
O=c1[nH]c2ccccc2n1CCCN1CCC(n2c(=O)[nH]c3cc(Cl)ccc32)CC1 | inactive

Biological target: Androgen receptor (Homo sapiens) (UniProt P10275)
Assay: qHTS assay to identify small molecule antagonists of the androgen receptor (AR) signaling pathway using the MDA cell line (AID 743042; note: nearly all actives have a fitted effect of over 55% in size)
Details: MDA-kb2 AR-luc, MMTV luciferase, R1881 antagonist, 16 h; series mostly up to 70.3 µM
Outline: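 MDA-kb2 breast carcinoma cells carrying MMTV-luciferase (AR/GR responsive) were co-treated with compounds and the agonist R1881 for 16 h at 37C. Inhibition read as ONE-Glo luminescence; CellTiter-Fluor fluorescence measured in parallel for cytotoxicity.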

Chain of Androgen receptor (Homo sapiens) (P10275 whole entry, looked up): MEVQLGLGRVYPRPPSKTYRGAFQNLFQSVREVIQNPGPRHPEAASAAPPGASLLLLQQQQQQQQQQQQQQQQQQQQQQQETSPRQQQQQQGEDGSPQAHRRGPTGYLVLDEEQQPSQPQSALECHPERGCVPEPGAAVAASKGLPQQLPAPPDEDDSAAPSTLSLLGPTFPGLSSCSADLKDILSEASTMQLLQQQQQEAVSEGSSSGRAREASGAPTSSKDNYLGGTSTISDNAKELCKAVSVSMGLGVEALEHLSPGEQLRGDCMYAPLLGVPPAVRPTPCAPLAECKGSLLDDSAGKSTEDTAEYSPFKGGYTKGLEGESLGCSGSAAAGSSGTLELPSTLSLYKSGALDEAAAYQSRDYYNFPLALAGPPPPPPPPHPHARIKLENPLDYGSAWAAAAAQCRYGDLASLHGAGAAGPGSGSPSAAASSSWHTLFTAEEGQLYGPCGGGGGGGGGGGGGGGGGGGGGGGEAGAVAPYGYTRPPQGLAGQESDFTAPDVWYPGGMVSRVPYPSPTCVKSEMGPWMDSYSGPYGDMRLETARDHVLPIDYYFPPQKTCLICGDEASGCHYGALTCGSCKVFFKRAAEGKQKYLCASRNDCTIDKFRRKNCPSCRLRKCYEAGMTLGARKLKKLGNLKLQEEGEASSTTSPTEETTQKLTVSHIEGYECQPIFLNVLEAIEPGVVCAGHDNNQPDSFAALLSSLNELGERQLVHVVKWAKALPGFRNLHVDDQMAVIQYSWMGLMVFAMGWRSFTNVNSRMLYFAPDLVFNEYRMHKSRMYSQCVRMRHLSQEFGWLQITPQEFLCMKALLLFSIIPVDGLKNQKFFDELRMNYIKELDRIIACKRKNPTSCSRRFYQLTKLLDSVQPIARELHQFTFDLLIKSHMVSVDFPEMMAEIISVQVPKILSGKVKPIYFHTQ

Structure (SMILES) | Potency
CCN(CC)c1c([N+](=O)[O-])cc(C(F)(F)F)c(N)c1[N+](=O)[O-] | inactive
CCCCOCN(C(=O)CCl)c1c(CC)cccc1CC | 54.5 µM (active)
O=[N+]([O-])c1ccc2ccc3cccc4ccc1c2c34 | inactive
CNC(C)Cc1ccc2c(c1)OCO2 (stereo not given) | inactive
N#CSCSC#N | 55.7 µM (active) and 60.5 µM (active)

System: not listed separately
Assay: qHTS assay to identify small molecule antagonists of the thyroid receptor (TR) signaling pathway - cell viability counter screen (AID 743064); note: nearly all actives have a fitted effect of over 50% in size
Details: GH3.TRE-Luc viability, CellTiter-Fluor, 24 h; series mostly up to 70.3 µM
Outline: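 Same-well viability check: GH3.TRE-Luc cells stimulated with 1 nM T3 alongside test compound for 23.5 h, followed by CellTiter-Fluor fluorescence.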

Structure (SMILES) | Potency
CC1(C)CN=C(NN=C(/C=C/c2ccc(C(F)(F)F)cc2)/C=C/c2ccc(C(F)(F)F)cc2)NC1 | 12.2 µM (active)
CCN(CC)c1c([N+](=O)[O-])cc(C(F)(F)F)c(N)c1[N+](=O)[O-] | inactive
CC(Cc1ccc(C(C)(C)C)cc1)CN1C[C@@H](C)O[C@@H](C)C1 (stereo not given in full) | inactive
CN(C)[C@@H]1C(=O)C(C(N)=O)=C(O)[C@@]2(O)C(=O)C3=C(O)c4c(O)ccc(Cl)c4[C@@](C)(O)[C@H]3C[C@@H]12 | inactive
C[C@@H]1O[C@@H](O[C@@H]2C=C3CC[C@@H]4[C@H](CC[C@]5(C)[C@@H](c6ccc(=O)oc6)CC[C@]45O)[C@@]3(C)CC2)[C@H](O)[C@H](O)[C@H]1O | inactive
CCOP(=S)(OCC)OC(Cl)C(Cl)(Cl)Cl (stereo not given) | inactive
COc1cc(N)c(Cl)cc1C(=O)NC1CN2CCC1CC2 (stereo not given) | inactive
CC(C)OS(C)(=O)=O | inactive
ClC1=C(Cl)C2(Cl)C3C(Cl)C=CC3C1(Cl)C2(Cl)Cl (stereo not given) | 30.8 µM (active) and 54.5 µM (active)
Clc1ccc(CCC(Cn2ccnc2)Sc2c(Cl)cccc2Cl)cc1 (stereo not given) | inactive
Cc1cc(C)c(C2=C(OC(=O)CC(C)(C)C)C3(CCCC3)OC2=O)c(C)c1 | inactive
O=[N+]([O-])c1ccc2ccc3cccc4ccc1c2c34 | inactive
CNC(C)Cc1ccc2c(c1)OCO2 (stereo not given) | inactive
N#CSCSC#N | 2.79 µM (active) and 4.28 µM (active)
CN(C)c1ccc(N=Nc2ccccc2)cc1 | inactive
NNC(=O)c1ccccc1 | inactive
CN(C)C(=S)[S-].CN(C)C(=S)[S-].[Cu+2] | 1.49 µM (active)
CC(C)CC(C)(c1ccc(O)cc1)c1ccc(O)cc1 | 54.6 µM (active) and 54.5 µM (active)
COc1ccc(OC)c(CC(C)N)c1 (stereo not given) | inactive
C[C@]12CC[C@@H]3c4ccc(OC(=O)N(CCCl)CCCl)cc4CC[C@H]3[C@@H]1CC[C@@H]2O | inactive
CN(C)CCc1c[nH]c2cccc(O)c12 | inactive
Clc1ccc(C(Cl)(Cl)Cl)c(Cl)c1 | inactive
Oc1ccc(C(c2ccc(O)cc2)(C(F)(F)F)C(F)(F)F)cc1 | 24.2 µM (active) and 61.1 µM (active)
CCCCCCCCCCCCCCCC[n+]1ccccc1 | 16.8 µM (active) [middle of 4 runs]
C[C@H]1CC[C@@H]2[C@@H](C)[C@H]3[C@H](C[C@H]4[C@@H]5CC=C6CC(O[C@@H]7O[C@H](CO)[C@H](O)[C@H](O[C@@H]8O[C@H](CO)[C@@H](O)[C@H](O)[C@H]8O)[C@H]7O[C@H]7O[C@@H](C)[C@H](O)[C@@H](O)[C@H]7O)CC[C@]6(C)[C@H]5CC[C@]34C)N2C1 (stereo not given in full) | 18.8 µM (active) and inactive
CCCOCC(=Nc1ccc(Cl)cc1C(F)(F)F)n1ccnc1 | 7.69 µM (active)
CC1(C)[C@H](C(=O)O[C@H](C#N)c2cccc(Oc3ccccc3)c2)[C@@H]1/C=C(\Cl)C(F)(F)F | inactive
CCCN(CCC)CCc1c[nH]c2ccccc12 | 53.8 µM (active)
c1ccc2c(c1)[nH]c1cnccc12 | inactive
O=[N+]([O-])c1ccc(Oc2ccc(C(F)(F)F)cc2[N+](=O)[O-])cc1 | inactive
